In PubChem BioAssay AID504452 (The Scripps Research Institute Molecular Screening Center, 2011):
Active and inactive are the calls of the source. No stated cut-off is given here; in the data, active means activation above about 85%; inactive means the rest.

What follows are molecules tested against Peroxisome proliferator-activated receptor gamma (Homo sapiens) (UniProt P37231) (assay: PPARg partial agonist activation, primary screen, cell-based, luciferase reporter, luminescence (AID 504452;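 further: Cos-1 cells carrying PPARgamma and a response element luciferase reporter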)). Details: at 5 µM, stronger effect = higher value; activation (% of full agonist control): measured here: relative to full agonist control.
Chain of Peroxisome proliferator-activated receptor gamma (Homo sapiens) (P37231 whole entry, looked up): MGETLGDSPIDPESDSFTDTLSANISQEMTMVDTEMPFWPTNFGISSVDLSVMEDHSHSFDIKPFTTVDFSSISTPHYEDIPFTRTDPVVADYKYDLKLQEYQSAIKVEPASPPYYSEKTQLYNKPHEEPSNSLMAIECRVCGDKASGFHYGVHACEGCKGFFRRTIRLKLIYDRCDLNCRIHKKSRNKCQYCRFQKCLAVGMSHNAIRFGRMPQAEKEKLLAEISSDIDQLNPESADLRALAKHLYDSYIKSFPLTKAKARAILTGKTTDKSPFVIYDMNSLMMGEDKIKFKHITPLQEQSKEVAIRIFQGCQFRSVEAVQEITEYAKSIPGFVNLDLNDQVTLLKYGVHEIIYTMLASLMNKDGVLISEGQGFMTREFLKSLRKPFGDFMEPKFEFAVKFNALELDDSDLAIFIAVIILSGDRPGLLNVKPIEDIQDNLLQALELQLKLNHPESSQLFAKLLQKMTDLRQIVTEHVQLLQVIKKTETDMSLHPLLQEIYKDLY

Structure (SMILES)	activation (% of full agonist control) [%]	activation (% of partial agonist control)
O=C(Cc1cccc(C(F)(F)F)c1)Nc1cc(S(=O)(=O)N2CCOCC2)ccc1N1CCCC1	31.4	69.5% (inactive)
COc1ccccc1-n1cc(C(=O)c2cc(Cl)ccc2O)cc(C#N)c1=O	44.9	99.4% (active)
CCC(=O)Nc1nonc1-c1nc2ccccc2n1Cc1cccc2ccccc12	25.1	55.5% (inactive)
O=C(Cn1c(=O)c(=O)n(Cc2ccccc2)c2ccc(Cl)cc21)NCC1CCCO1 (stereo unspecified)	31.1	68.9% (inactive)
O=C(Nc1cc(F)ccc1F)C1CCCN(c2ncnc3c2nc2n3CCCCC2)C1 (stereo unspecified)	32.1	71% (inactive)
O=C(O)CC(NC(=O)C(c1ccccc1)c1ccccc1)c1ccc(F)cc1 (stereo unspecified)	27.7	61.3% (inactive)
O=C(COc1ccc([N+](=O)[O-])cc1)Nc1cccc(C(=O)Nc2ccccc2C(=O)O)c1	27.7	61.3% (inactive)
Cc1ccc(-n2ncc3c(=O)[nH]c(SCC(=O)N4CCCc5ccccc54)nc32)cc1	36.4	80.5% (inactive)
Cc1cccc(NC(=O)CN2C(=O)N/C(=C/c3ccc(-c4cccc(C(=O)O)c4C)o3)C2=O)c1	34.1	75.5% (inactive)
COc1cccc(NS(=O)(=O)c2ccc3c(c2)C2C=CCC2C(c2ccc(C(=O)O)cc2)N3)c1 (stereo unspecified)	32.7	72.4% (inactive)
O=C(CN1C(=O)/C(=C/c2ccccc2F)Sc2ccccc21)NCC1CCCO1 (stereo unspecified)	35	77.5% (inactive)
CCOC(=O)c1c(C)[nH]c(C(=O)Cn2c(=O)c3c(ncn3CC)n(Cc3ccccc3)c2=O)c1C	29.8	66% (inactive)
CCOc1cccc(/C(O)=C2/C(=O)C(=O)N(Cc3cccnc3)C2c2ccco2)c1 (stereo unspecified)	30.8	68.2% (inactive)
CCOc1cc(C2C(C(=O)OC)=CN(Cc3ccc(Cl)cc3)C=C2C(=O)OC)ccc1O	37.6	83.2% (inactive)
Cc1cccc(NC(=O)CN2C(=O)/C(=C3\SC(=S)N(CC4CCCO4)C3=O)c3ccccc32)c1 (stereo unspecified)	43.3	95.8% (active)
S=C(NCCc1ccccc1)N1CCn2cccc2C1c1ccncc1 (stereo unspecified)	44.2	97.9% (active)
CN(CCNC(=O)C1CCCN(c2ncnc3c2nc2n3CCCCC2)C1)Cc1ccccc1 (stereo unspecified)	49	109% (active)

Structure (SMILES)	activation (% of full agonist control) [%]	activation (% of partial agonist control)
CC(Oc1ccc(F)cc1)C(=O)Nc1cc(S(=O)(=O)N2CCOCC2)ccc1N1CCCC1 (stereo unspecified)	33.9	75.1% (inactive)
COc1cccc(CN2CCN(Cc3ccc4c(NC(C)=O)cccc4n3)CC2CCO)c1 (stereo unspecified)	36.5	80.7% (inactive)
N#Cc1ccc(C(=O)Nc2cc(-c3ccc(F)cc3)nn2-c2ccccc2)cc1	27.4	60.6% (inactive)
COC(=O)c1ccc(NC(=O)C(=O)c2cn(CC(=O)N3CCOCC3)c3ccccc23)cc1	32.1	71.1% (inactive)
COc1cccc(C2/C(=C(/O)c3ccccc3)C(=O)C(=O)N2Cc2ccco2)c1 (stereo unspecified)	35.3	78.2% (inactive)
Cc1ccc(C)c(S(=O)(=O)NCC(c2ccco2)N2CCc3ccccc3C2)c1 (stereo unspecified)	29	64.3% (inactive)
O=C(COc1coc(CN2CCc3ccccc3C2)cc1=O)Nc1cccc(Cl)c1	29.2	64.6% (inactive)
COc1ccc(CNC(=O)Cn2c(=O)n(CCC(=O)N3CCCCC3)c(=O)c3sccc32)cc1	46.4	103% (active)
N#C/C(=C\c1ccc(OCCN2CCOCC2)cc1)C(=O)Nc1ccc(S(N)(=O)=O)cc1	36.8	81.4% (inactive)
COc1cc(C(CC(=O)Nc2cccc(C)n2)N2Cc3ccccc3C2=O)cc(OC)c1OC (stereo unspecified)	29.1	64.3% (inactive)
COC(=O)C1=CN(Cc2ccc(C)cc2)C=C(C(=O)OC)C1c1ccc(F)c(F)c1	36.2	80.2% (inactive)
Cc1cc(N2C(=O)C(=O)/C(=C(/O)c3ccc(F)cc3)C2c2ccc(F)cc2)no1 (stereo unspecified)	31.8	70.3% (inactive)
COc1ccccc1NC(=O)C(=O)c1cn(CC(=O)N2CCOCC2)c2ccccc12	42.3	93.5% (active)
COC(=O)c1sc(N2C(=O)C(=O)/C(=C(/O)c3ccc(C)cc3)C2c2ccco2)nc1C (stereo unspecified)	37.7	83.5% (inactive)
Cc1nn(CC(=O)N2CCC(N3CCCCC3)CC2)c(=O)c2c1sc1ccccc12	27.9	61.8% (inactive)
CCOC(=O)N1CCN(C(=O)c2ccc(S(=O)(=O)c3ccc(C)cc3)c(NC(C)=O)c2)CC1	37.2	82.4% (inactive)
